High-throughput results as filed in PubChem.
CYP2C9 inhib: blocks human cytochrome P450 2C9; P11712; CYP2C9 Supersomes, luciferin-H conversion, luminescence; inhibition, % at 5 µM; 96,000 compounds, 20% hits;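 active = blocking of liver enzyme CYP2C9 beyond about 50% at 5 µM, limit read from the data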
Target sequence (P11712 whole entry, looked up): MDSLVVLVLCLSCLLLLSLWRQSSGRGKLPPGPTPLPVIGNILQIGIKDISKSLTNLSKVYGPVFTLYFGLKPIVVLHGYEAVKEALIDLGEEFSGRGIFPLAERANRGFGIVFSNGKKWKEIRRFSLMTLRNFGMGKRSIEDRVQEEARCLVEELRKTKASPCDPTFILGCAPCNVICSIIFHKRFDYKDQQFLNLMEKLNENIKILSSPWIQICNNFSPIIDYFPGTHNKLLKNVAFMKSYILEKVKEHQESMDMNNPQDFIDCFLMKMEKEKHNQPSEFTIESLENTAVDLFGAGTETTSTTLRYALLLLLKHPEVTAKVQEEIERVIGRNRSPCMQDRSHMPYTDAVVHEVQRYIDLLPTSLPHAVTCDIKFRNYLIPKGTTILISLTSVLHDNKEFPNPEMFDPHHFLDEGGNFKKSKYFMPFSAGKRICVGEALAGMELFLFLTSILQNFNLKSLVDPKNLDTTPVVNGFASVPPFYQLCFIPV
CYP2C9 act: increases human cytochrome P450 2C9 activity | P11712 | recombinant CYP2C9, luciferin-H conversion, luminescence; hits give high values; factor 1 = untreated enzyme, 0 = blocked | activation factor at 5 µM | 96,000 compounds, 1.4% hits | AID 1024;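 active = activation factor of 2 or more for CYP2C9 at a 5 µM dose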;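 also: 0 = sulfaphenazole-blocked wells and 1 = vehicle-only wells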
PostGolgi yeast: growth inhibition of a yeast mutant, post-Golgi transport screen | post-Golgi transport phenotypic cell assay | inhibition, % at 10 µM | 98,000 compounds, 0.9% hits;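 also: yeast cells grown in 1536-well plates; yeast grown about 18 h at 30C before absorbance read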
PostGolgi ctrl: inhibits growth of the yeast control strain; AID 738; inhibition, % at 10 µM; 98,000 compounds, 5% hits; efflux-deficient yeast background strain, growth absorbance A615, 16 h
CYP2C19 act: increases human CYP2C19 enzyme activity. P33261. recombinant CYP2C19, luciferin-H EGE luminescence; hits give high values; 0 = fully inhibited enzyme, 1 = untreated enzyme. activation factor at 5 µM. 96,000 tested, under 10 active. AID 1025;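 active = activation factor of at least 2 at 5 µM in the primary screen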;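 also: 0 = wells with 2.5 mM tranylcypromine and 1 = vehicle-only wells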
CYP2C19 inh: blocks human cytochrome P450 2C19; CYP2C19 Supersomes, luciferin-H EGE luminescence, 30 min; inhibition, % at 5 µM; 96,000 compounds, 21% hits; AID 778;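 active = CYP2C19 inhibition above a set limit at 5 µM in the primary screen, cut at about 50% in these data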;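 also: plate controls were negative control wells for no effect and 2.5 mM tranylcypromine positive control for full effect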
Active calls of the source: *; x = not tested or not shown. Hits are enriched below; roughly 32% of the tested compounds scored in any of these assays. Rule as the data show it, unless noted: active = inhibition above about 30%; inactive = the rest.

SMILES	CYP2C9 inhib	CYP2C9 act	PostGolgi yeast	PostGolgi ctrl	CYP2C19 act	CYP2C19 inh
Cc1nnc(SCc2ccccc2)nc1/C=C/NOCc1ccc(Cl)cc1Cl	88*	0.1	-7	-1	0.2	79*
COc1ccc(-c2nc(CSCC(=O)N3CCC(C(N)=O)CC3)c(C)o2)cc1OC	-3	1	-5	-11	1.2	-23
CCCc1ccc(Oc2cn[nH]c2-c2ccc(O)c(C)c2O)cc1	99*	0	80*	92*	0	98*
Nc1nnnn1/N=C/c1ccccc1OCc1ccccc1	-12	1.1	10	27	1.1	-8
Cn1c(SCC(=O)Nc2sc3c(c2C#N)CCC3)nnc1C1COc2ccccc2O1 (configuration not stated)	67*	0.3	-3	1	0.8	22
Cc1ccc(NC(=O)c2sccc2SCc2cccc(C(F)(F)F)c2)cc1	74*	0.3	-1	13	0.3	69*
CC(C)CC(C(=O)Oc1ccc2c3c(c(=O)oc2c1)CCC3)N1C(=O)c2ccccc2C1=O (configuration not stated)	26	0.7	-6	12	0.5	48
CC(=O)Nc1cc(NC(C)=O)c2nc(N)sc2c1	-6	1.1	5	3	1	-3
CCOc1ccc(N(CC(=O)Nc2cccc(F)c2)S(=O)(=O)c2c(C)noc2C)cc1	28	0.7	-7	-1	0.9	13
N#Cc1ccc(NC(=O)N2CCC(c3nc4c(nnn4Cc4cccc(Cl)c4)c(=O)[nH]3)CC2)cc1	47	0.5	2	2	0.8	16
O=C(c1ccco1)N1CCN(C(=O)c2ccccc2OC(=O)C23CC4CC(CC(C4)C2)C3)CC1	65*	0.3	-12	3	0.2	79*
Cc1nc2c(cnn2-c2ccccc2Cl)c(=O)n1-c1ccc(C(C)C)cc1	-22	1.2	5	15	0.8	18
O=C(c1ccccc1)n1nnc2ccccc21	-26	1.3	8	10	1.2	-18
N#CCSc1nnc(COc2cccc3ccccc23)n1-c1cccc(Cl)c1	-14	1.1	-10	54*	1.1	-5
CC(=O)Nc1ccc(N2S(=O)(=O)c3ccccc3S2(=O)=O)cc1	-133	2.3*	8	-2	0.9	11
C=CCNC(=S)NNC(=O)C(CCC(C)C)CC(C)O (configuration not stated)	11	0.9	1	17	1.1	-6
Cc1c(C)n(C(=O)CSc2ncn[nH]2)c2ccccc12	-24	1.2	-6	11	0.4	59*
O=C1CSC(c2cccnc2)N1C1CCCCC1 (configuration not stated)	0	1	-3	5	0.9	6
Cc1c(C(=O)NCc2ccc3c(c2)OCO3)oc2ccc(S(=O)(=O)N3CCC(C)CC3)cc12	x	x	-9	-5	x	x
Cc1cc(=O)oc(C)c1C(=O)Nc1cccc2ccccc12	-11	1.1	8	8	0.6	38
Cc1cc(C)c(OCCN2C(=O)NC(C)(C)C2=O)c(Cl)c1	36	0.6	-6	6	0	96*
O=C(COc1cccc(NC(=O)c2cccc([N+](=O)[O-])c2)c1)c1ccc(Br)cc1	66*	0.3	17	30	0.6	38
CC(C)C(NC(=O)CNC(=O)OC(C)(C)C)C(=O)NCc1ccccc1 (configuration not stated)	-7	1.1	2	3	0.7	32
C=CCn1c(N)c(C(=O)NCc2ccco2)sc1=S	64*	0.4	7	11	0.4	60*
O=C(OCC(=O)N1CCCCCC1)c1cccs1	-4	1	1	14	0.5	49
SMILES	CYP2C9 inhib	CYP2C9 act	PostGolgi yeast	PostGolgi ctrl	CYP2C19 act	CYP2C19 inh
COc1ccc(N(CC(=O)Nc2ccc3c(c2)OCCO3)S(=O)(=O)c2c(C)noc2C)cc1	26	0.7	1	4	0.8	20
c1cnc2ccc(C(c3nnnn3C3CCCCC3)N3CCN4CCCC4C3)cc2c1 (configuration not stated)	69*	0.3	-4	-6	1	-1
CCOC(=O)N1CCN(C(=O)C2CCCN(S(=O)(=O)c3ccccc3)C2)CC1 (configuration not stated)	24	0.8	9	-3	0.9	10
O=c1oc2cc(Oc3ccc(C(F)(F)F)cc3[N+](=O)[O-])ccc2c2c1CCCC2	x	x	0	10	x	x
CCN(C(=O)c1cc(Cl)ccc1OC)c1ccccc1	45	0.6	27	1	0.3	72*
O=C(NCC(F)(F)F)Nc1ccccn1	-15	1.1	7	12	1.1	-7
O=C(NCCO)c1ccc2[nH]c3c(c2c1)CCCC3	24	0.8	3	4	0.2	83*
COC(=O)c1cccc(NC(=O)c2nn(C)c(=O)c3ccccc23)c1	55*	0.5	-9	-5	0.7	28
O=C(CCCn1c(SCC(=O)c2ccc(Cl)cc2)nc2ccccc2c1=O)NCc1ccco1	54*	0.5	-1	12	0.8	19
